Bioassay records deposited in PubChem by Broad Institute.
Wnt act = Wnt/beta-catenin pathway activators, primary screen, cell-based, plate reader, single point; Wnt/beta-catenin reporter cell assay, activator; activation, % at 9.35 µM; 1.2% of 300,000 active; AID 743398, 2014; in the data active = activation above about 30%, passing the limit was not always enough; inconclusive = no clear call, values can overlap the other calls;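 note: 0% = neutral control wells and 100% = positive control wells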
MITF act = activators of MITF-driven TRPM1 promoter reporter, primary screen, cell-based, SK-MEL-5, luciferase, single point. SK-MEL-5 TRPM1-promoter luciferase, 24 h; % of positive control, neutral wells = 0. activation, % at 12.5 µM. 0.75% of 300,000 active. AID 588334, 2011;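 active = mean activation of at least 80% with every replicate also reaching 80%; inconclusive = mean reaches 80% but some replicate falls short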;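 note: 0% = neutral control wells and 100% = parthenolide positive control wells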
esBAF inh = Bmi1 luciferase reporter increase in mESCs, primary screen, esBAF inhibitor project, mouse ES cells, Bmi1 luciferase knock-in, single point. 24 h; 100% = twice the neutral-well signal. reporter increase, % at 12.5 µM. 2% of 350,000 active; in the data active = activation above about 40%; inconclusive = no clear call, values can overlap the other calls;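 note: 0% = median of the plate's neutral control wells and 100% = double that signal; a rise in the Bmi1 reporter signal indicates esBAF inhibition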
MLL AF4-AF9 inh = inhibitors of AF4 peptide binding to AF9, primary screen, biochemical, AlphaScreen, biotin-AF4 peptide, FLAG-AF9, single point; inhibition, % at 10 µM; 0.47% of 350,000 active; Protein AF-9 (Homo sapiens), P42568;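 active = every replicate reaching a set inhibition limit, whatever the replicate mean, cut at about 25% in these data; inconclusive = mean inhibition reaches that limit but some replicates miss it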;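 note: 0% = plate neutral control median and 100% = total signal loss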
Target sequence (P42568 whole entry, looked up): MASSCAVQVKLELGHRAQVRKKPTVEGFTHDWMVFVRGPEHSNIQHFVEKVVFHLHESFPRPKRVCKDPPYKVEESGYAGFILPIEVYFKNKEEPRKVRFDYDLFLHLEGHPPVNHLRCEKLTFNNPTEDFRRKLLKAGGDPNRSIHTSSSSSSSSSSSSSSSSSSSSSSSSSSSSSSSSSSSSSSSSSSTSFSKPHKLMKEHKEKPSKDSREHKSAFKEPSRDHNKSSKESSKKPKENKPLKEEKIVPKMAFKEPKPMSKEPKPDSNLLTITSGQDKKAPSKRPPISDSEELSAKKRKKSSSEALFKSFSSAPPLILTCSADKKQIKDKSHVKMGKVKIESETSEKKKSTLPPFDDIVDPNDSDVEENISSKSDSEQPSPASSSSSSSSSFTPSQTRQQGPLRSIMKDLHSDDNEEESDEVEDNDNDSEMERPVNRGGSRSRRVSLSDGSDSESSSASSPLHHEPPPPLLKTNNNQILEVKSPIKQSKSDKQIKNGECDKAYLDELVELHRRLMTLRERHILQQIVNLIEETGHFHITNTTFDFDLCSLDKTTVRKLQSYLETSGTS
rRNA inh HTS = reduced GFP signal of wild-type E. coli, primary screen, bacterial rRNA inhibitor project, GFP/RFP fluorescence, OD600, single point; E. coli WT GFP vs humanized-ribosome RFP mutants, 24 h; stronger effect = lower value; DMSO median 0, no signal -100; GFP signal change (wild-type ribosome), % (no concentration beside the values); 1.6% of 350,000 active; AID 720706, 2013;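 active = significant combined selectivity score with lowered wild-type GFP, culture density cut under 30%, mutant RFP and density less affected; inactive = any of these conditions unmet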
HepG2 tox = cytotoxicity in HepG2 cells, dose response, cytotoxicity control, cell-based, CellTiter-Glo luminescence, cherry-pick, set 4 | shares compounds with rRNA inh HTS | HepG2 viability, ATP luminescence, 72 h | activity change, negative = cytotoxicity, unspecified at 26 µM | 30 tested, under 10 active | AID 743480, 2014;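 active = compounds whose fitted half-maximal signal-loss concentration is at most twice their highest valid dose; inconclusive = flat curve with 30 to 70% signal loss, or poor fit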
AID977621 = growth inhibition of wild-type GFP E. coli, dose response, H69 mutant RFP, cherry-pick; activity change, negative = inhibition at 50 µM; shares compounds with rRNA inh HTS; E. coli wild-type GFP strain growth, fluorescence, 24 h; 1,900 tested, under 10 active;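 active = Wild-type ribosome reporter drop at least double the humanized mutant ribosome reporter drop, growth loss under a set limit; inconclusive = no clear call, values can overlap the other calls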;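 note: wild-type GFP and H69 mutant RFP strains grown together 50/50 in each well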
AID977628 = E. coli growth inhibition, wild-type GFP versus h24 humanized RFP strain, dose response, h24 mutant RFP vs wild-type GFP, cherry-pick; E. coli WT GFP strain growth, fluorescence, 24 h; 1,900 tested, under 10 active; shares compounds with rRNA inh HTS; activity change, negative = inhibition at 50 µM;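 active = compound lowering the normal-ribosome reporter at least twice as much as the humanized-ribosome reporter, growth loss under a set limit; inconclusive = no clear call, values can overlap the other calls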;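 note: wild-type GFP and h24 humanized RFP strains co-cultured 1 to 1 per well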
Active calls of the source: *; ? = inconclusive; · = not tested or not shown. Hits are enriched below; roughly 3.7% of the tested compounds scored in any of these assays.

SMILES	Wnt act	MITF act	esBAF inh	MLL AF4-AF9 inh	rRNA inh HTS	AID977621	AID977628	others
COc1ccc(C(=O)n2cnc3ccccc32)cc1[N+](=O)[O-]	4	·	0	-2	-27*	5.4	4.4
O=C(CCSCCc1ccccn1)Nc1c(F)cc(F)cc1Br	·	-8	1	·	·	·	·
COc1ccc(NC(=O)CCS(=O)(=O)c2ccccc2Cl)cc1S(=O)(=O)Nc1ccc(Cl)cc1	-3	-4	·	·	-19*	-7.7	·
CCN(Cc1ccccc1)C(=O)COC(=O)c1cnc(C)cn1	2	7	-2	-2	7	·	·
O=C(Nc1ccncc1)c1ccc(S(=O)(=O)Nc2ccccc2)cc1	-5	-18	10	4	-23*	-19	?
Cc1cc(C)cc(NC(=S)N2CCN(C(=O)c3ccco3)CC2)c1	-5	-3	2	-1	8	·	·
CS(=O)(=O)N1CC2CCCN2c2cc(C(F)(F)F)ccc21 (stereo not given)	-2	0	-3	3	-33	·	·
O=C1c2ccccc2C(c2nnnn2C2CCCCC2)N1CCc1ccc(O)cc1 (stereo not given)	-2	·	·	1	-18*	7.9	-5.5
CCC(C)N(CCNC(=O)c1ccc(NC2=NC3CS(=O)(=O)CC3S2)cc1)Cc1ccco1 (stereo not given)	-2	-4	-4	9	3	·	·
CCc1nc2ccccc2c(C(=O)OCC(=O)NC(=O)c2cccn2C)c1C	-1	6	·	15	-24*	?	-4.1
Cc1ccc(S(=O)(=O)Nc2ccccc2CNc2cccc(C)n2)cc1	·	3	·	0	-16*	-15	?
CN(C)S(=O)(=O)c1ccc(Cl)c(C(=O)OCC(=O)NC(=O)c2cccn2C)c1	-2	8	·	8	-21*	-11	-14
COc1cccc(NC(=O)c2ccc(NCCCN3CC(C)CC(C)C3)c([N+](=O)[O-])c2)c1 (stereo not given)	-2	8	·	-2	-46*	?	-5.1
COc1cc2c(cc1OC)CN(CC(=O)Nc1ccccc1SC)CC2	0	-6	·	4	-20*	0.48	-7
O=C(NCc1ccccc1)c1ccc(-c2ccccc2F)o1	17	69	?	4	-38*	-22	?
CC12C=CC3(O1)C(C(=O)N1CCCOC13)C2C(=O)O (stereo not given)	0	9	-1	-1	19	·	·
Cc1c(C(=O)Nc2ccc3c(c2)OCO3)sc2nc(-c3ccccc3)cn12	-13	-7	20	·	·	·	·
O=C(CCCOc1ccc(Cl)cc1Cl)NC(Cc1ccccc1)C(=O)O (stereo not given)	-6	-13	5	-2	-24	·	·
COc1ccc(Nc2oc(-c3ccco3)nc2S(=O)(=O)c2ccc(F)cc2)cc1	-4	14	-4	4	-29*	·	·	HepG2 tox=8.3
CCC(C)N(C)Cc1cccc(C2(O)CCN(S(=O)(=O)c3ccc(F)c(C)c3)CC2)c1 (stereo not given)	-5	-15	2	·	·	·	·
O=C(CN1CC[n+]2c(-c3cccs3)csc21)c1ccc(-c2ccccc2)cc1	2	-34	·	23	-41*	0.078	-2.2
O=C(O)c1cccc2c1-c1ccc([N+](=O)[O-])cc1C2=O	-3	1	·	1	-19*	-22	-8
COC(=O)c1c(NC(=O)c2nc3ccccc3s2)sc2c1CCN(C(C)=O)C2	·	34	1	·	·	·	·
Cc1ccc(S(=O)(=O)Nc2ccc3c(c2)C(=O)N([C@H](C)CO)C[C@@H](C)[C@H](CN(C)C(=O)c2ccccc2)OCCCC[C@@H](C)O3)cc1	·	·	9	2	-16*	-4.5	?
COc1ccc2c(c1)-c1nc(N)sc1CC2	0	10	·	11	-22*	-0.82	2
SMILES	Wnt act	MITF act	esBAF inh	MLL AF4-AF9 inh	rRNA inh HTS	AID977621	AID977628	others
Cc1cc(C(=O)Nc2cccnc2)cs1	·	12	2	·	·	·	·
C#CC[N+](C)(C)CC#Cc1ccccc1	-2	9	·	-1	21	·	·
Cc1cccc(C)c1NC(=O)CCCSc1nnc(-c2ccco2)o1	·	·	1	·	·	·	·
O=c1c2ccccc2nc(SCc2cn3ccsc3n2)n1-c1ccccc1	-1	-3	12	·	·	·	·
O=C(NC(=S)NCc1ccccc1)c1ccc(Br)o1	0	7	-2	2	-40	·	·
COc1ccc(NC(=O)CCC(=O)c2cccs2)cc1S(=O)(=O)Nc1ccc(Cl)cc1	·	-2	10	-8	-19*	-15	·
COc1ccc2oc(=O)c(C(=O)NCCc3ccc(OC)c(OC)c3)cc2c1	0	-11	-15	-3	8	·	·
COC(=O)Cc1cc(OC)c(OC)cc1Cc1cc(OC)c(OC)cc1CC(=O)OC	-1	6	2	·	·	·	·
CSc1ccccc1NC(=O)CN(c1cccc(C)c1)S(C)(=O)=O	-1	-4	5	-32	-20*	-13	·
COC(=O)c1ccc2nc(-c3ccc(OC)c(OC)c3)c(Cc3ccc(C)cc3)n2c1	0	·	1	-1	-15*	-19	·
O=C(CCC1CCCN(C(=O)c2ccsc2)C1)N1CCN(c2ccccn2)CC1 (stereo not given)	1	6	·	7	-18*	-3.6	-3.5
O=C(O)CSCC(=O)NCc1ccccc1Cl	-1	0	·	0	1	·	·
COc1cccc(C(=O)Nc2nnc(S(=O)(=O)N(C)Cc3ccccc3)s2)c1	-2	4	-3	-7	-23*	-17	-18
